We go through 96 compounds from PubChem BioAssay AID565 (University of Pittsburgh Molecular Library Screening Center, 2006).

Among all 65,000 compounds or so, about 1,200 (1.8%) were called active. No stated cut-off is given here; in the data, active means inhibition above about 50%; inactive means the rest. The sample as a whole holds a higher share of actives than the screen did.

The target of the assay is Gag-Pol polyprotein (Human immunodeficiency virus type 1 group M subtype B (isolate HXB2)) (UniProt P04585). Kind of assay: HIV-1 RT RNase H inhibitors, primary screen, biochemical, fluorescence (AID 565). The settings on record: RT-RNase H RNA/DNA duplex cleavage, at 10 µM, hits give high values.
With `CN(C(=O)CSc1nnnn1-c1ccccc1)C1CCCCC1`, the inhibition was -7.53% (inactive).

Turning to `Cc1noc(C)c1CSc1nc2cc(S(=O)(=O)N3CCOCC3)ccc2o1`, the inhibition was 86.2% (active).

Consider `N#Cc1c(N)sc2c1CCN(C(=O)OCc1ccccc1)C2`, for which the inhibition was 52% (active).

On to `CCCCCCn1c(SCC(=O)c2ccccc2)nc2c1c(=O)[nH]c(=O)n2C`, for which the inhibition was 54.7% (active).

With `CC1(C)CC(=O)C2=C(C1)NCN(CCCN1CCOCC1)C2`, the inhibition was -6.75% (inactive).

Take `COc1ccccc1CNC(=O)CCCn1c(=O)c2ccccc2n(CC(=O)NC2CCCC2)c1=O`: the inhibition is -18.8% (inactive).

For `Cc1ccc(OCCCC(=O)N2CCOCC2)c(C)c1`, the inhibition was -20.5% (inactive).

In the case of `CCOc1ccc2[nH]c(=O)c(CN(CCCO)C(C)=O)cc2c1`, the inhibition is 84.7% (active).

As for `COC(=O)C1=C(C)NC(=O)NC1/C=C/c1ccccc1` (stereo unspecified), the inhibition was -63.7% (inactive).

With `Cc1ccc2c(c1)sc1ncc(NC(=O)c3ccccc3)c(=O)n12`, the inhibition is 68.4% (active).

Take `O=C(CSc1nnc(Cn2cnc3ccccc32)o1)c1ccccc1`: the inhibition was -18.7% (inactive).

Turning to `Cn1c(=O)[nH]c(=O)c2c1nc(CN(Cc1ccccc1)Cc1ccccc1)n2CCN1CCOCC1`, the inhibition was -6.59% (inactive).

With `O=c1cc(O)nc(SCc2ccccc2Cl)[nH]1`, the inhibition was -21.4% (inactive).

`Cn1c(=NC(=O)c2ccco2)sc2cccc(F)c21`: the inhibition is -27.2% (inactive).

Regarding `COc1ccc(Cc2nnc(NC(=O)Cc3cccs3)s2)cc1`, the inhibition was 70.2% (active).

As to `CCOC(=O)c1c(NC(=O)CSc2nnc(C)c(=O)[nH]2)sc2c1CCC2`, the inhibition is 2.54% (inactive).

As to `Cn1nnc(NC(=O)CSc2ncn[nH]2)n1`, the inhibition is -0.52% (inactive).

As to `Cc1ccc(C)n1-c1ccncc1`, the inhibition was -2.45% (inactive).

Regarding `CC(=O)c1c(N2CCOCC2)nc(=S)n(-c2cc(C)ccc2C)c1C`, the inhibition is -1.2% (inactive).

For `c1ccc(Nc2nc(-c3ccncc3)cs2)nc1`, the inhibition was -13.7% (inactive).

As for `O=C1c2cccnc2C(=O)N1Cc1cccs1`, the inhibition was -2.26% (inactive).

On to `Cc1nnc(SCCCn2c(N3CCCCC3)nc3c2c(=O)[nH]c(=O)n3C)s1`, for which the inhibition was -3.25% (inactive).

For the compound `CCOC(=O)c1ccccc1NC(=O)CC1Nc2ccccc2NC1=O` (stereo unspecified), the inhibition is 71.6% (active).

For the compound `N#CC(=C1SC=CS1)c1nc(-c2ccccc2)cs1`, the inhibition is 55.1% (active).

Consider `CCOC(=O)CSc1nc2sc3c(c2c(=O)[nH]1)CC(C)(C)OC3`, for which the inhibition was -2.48% (inactive).

Regarding `CCn1c(=O)cc(O)c2ccccc21`, the inhibition is -0.16% (inactive).

On to `C/C(=C\C(=O)c1ccc(Br)cc1)N1CCCCC1`, for which the inhibition was -18.6% (inactive).

For the compound `CCCc1nc2ccccc2c(=O)n1/N=C/c1ccc(O)c(O)c1`, the inhibition was 88.4% (active).

As to `COc1ccccc1NC(=O)c1ccc(C)s1`, the inhibition is -6.32% (inactive).

Take `COCCNC(=O)C(c1ccc(C)o1)N(Cc1ccccc1)C(=O)Cn1nnc2ccccc21` (stereo unspecified): the inhibition was 5.47% (inactive).

For the compound `Cc1cc(C)c2c(n1)nn1c(N3CCN(c4cccc(Cl)c4)CC3)cc(C)nc21`, the inhibition was 29.6% (inactive).

Take `N#C/C(=C1\CCCN1)c1nc(-c2ccccc2)cs1`: the inhibition was -34% (inactive).

For `Cc1nc2ccccc2c(=O)n1CCCn1ccnc1`, the inhibition is -6.99% (inactive).

Regarding `COc1ccc(-c2nc(CS(=O)CC(=O)NCc3ccccn3)c(C)o2)cc1` (stereo unspecified), the inhibition is 2.69% (inactive).

On to `COC(=O)C1=C(C)OC(N)=C(C#N)C1c1cc(OC)ccc1OC` (stereo unspecified), for which the inhibition was -6.95% (inactive).

On to `Cc1ccc(C(=O)NC2CCN(C(=O)N3CCOCC3)CC2)cc1`, for which the inhibition was -0.08% (inactive).

As for `COCCNC(=O)COc1ccc(C)c(C)c1`, the inhibition was -5.41% (inactive).

As for `O=c1c2ccccc2nnn1CSc1nc2sc3c(c2c(=O)n1CC1CCCO1)CCC3` (stereo unspecified), the inhibition is -3.16% (inactive).

Take `CN1CCN(c2nc3c(c(=O)[nH]c(=O)n3C)n2Cc2cccc3ccccc23)CC1`: the inhibition was -0.99% (inactive).

With `COc1ccccc1NC(=O)CN1CCN(S(=O)(=O)c2ccc(Br)cc2)CC1`, the inhibition was -1.95% (inactive).

With `O=c1nc2s/c(=C\c3ccco3)c(=O)n2nc1Cc1ccccc1`, the inhibition was 5.64% (inactive).

In the case of `COc1ccccc1Cn1c(=S)[nH]c2cc(C(=O)N3CCN(C)CC3)ccc2c1=O`, the inhibition is -5.95% (inactive).

With `COc1ccc(C(=O)NC(=O)CSc2nnc(-c3ccco3)n2-c2ccccc2)cc1`, the inhibition was -5.53% (inactive).

On to `CCn1c(=N)c(C(=O)NCCCOC)cc2c(=O)n3cccc(C)c3nc21`, for which the inhibition was -13.1% (inactive).

For `COc1ccc(OCCCON2C(=O)c3ccccc3C2=O)cc1`, the inhibition was -68.1% (inactive).

Take `COc1ccc(N2CCN(C(=O)CSc3ncnc4c3cnn4-c3ccc(OC)cc3)CC2)cc1`: the inhibition is 54.2% (active).

As to `CCOC(=O)CSc1nc2c(sc(=S)n2CCc2ccccc2)c(=O)n1Cc1ccco1`, the inhibition is 60.1% (active).

Consider `CC1=C(C(N)=O)C(c2ccc3c(c2)OCO3)n2nc(-c3cccc(C)c3)nc2N1` (stereo unspecified), for which the inhibition was 0.45% (inactive).

With `O=C(CN1CCN(CC(=O)Nc2ccc3c(c2)OCO3)CC1)Nc1ccc(F)cc1`, the inhibition is -10.3% (inactive).

For the compound `Cc1ccccc1NC(=O)Cc1nnc(SCC(=O)N2CCN(c3ccccc3)CC2)n1C`, the inhibition is 1.53% (inactive).

Consider `COC(=O)c1ccc(OC(=O)c2nn(C)cc2Cl)c(OC)c1`, for which the inhibition is -6.66% (inactive).

Take `CCOC(=O)CSc1nnc(CNC(=O)c2cccs2)n1-c1ccccc1`: the inhibition was -126% (inactive).

In the case of `Cc1ccc(Cn2nnc3c(=O)n(CC(=O)N4CCCCC4)cnc32)cc1`, the inhibition is -6.24% (inactive).

With `CCCSc1nc2c(c(=O)[nH]c(=O)n2C)n1CCc1ccccc1`, the inhibition is -11.9% (inactive).

Consider `COc1ccc(CNC(=O)c2cc3c(=O)n4ccccc4nc3n(CC3CCCO3)c2=N)cc1` (stereo unspecified), for which the inhibition is -18.1% (inactive).

Regarding `CCC(C)NC(=O)C1CCC(=O)N1Cc1ccc(C)cc1` (stereo unspecified), the inhibition was -9.01% (inactive).

For the compound `Cc1nc(C)c(C(=O)Nc2ccc(C)c(F)c2)o1`, the inhibition was 31.9% (inactive).

As for `Cc1ccc(Nc2nc(CSc3nnnn3-c3ccccc3)cc(=O)[nH]2)cc1`, the inhibition is 2.45% (inactive).

Consider `COc1ccc(N(Cc2cc3cc(OC)ccc3[nH]c2=O)S(C)(=O)=O)cc1`, for which the inhibition is -0.75% (inactive).

For `CC(=O)N1CCN(c2ccc(NCc3ccc(C(C)C)cc3)cc2)CC1`, the inhibition was -16.6% (inactive).

As for `Cc1cccc(NC(=O)C2CCCN2S(=O)(=O)c2ccc(F)cc2)c1C` (stereo unspecified), the inhibition was -5.03% (inactive).

Turning to `CC(Sc1nncs1)C(=O)NCc1ccc2c(c1)OCO2` (stereo unspecified), the inhibition is -19.3% (inactive).

Consider `CCc1nnc(NC(=O)CSc2nnc(COc3ccc(C#N)cc3)n2-c2ccccc2)s1`, for which the inhibition is 60.1% (active).

As for `CCOC(=O)c1ccn(-c2nc(-c3ccco3)cc(C(F)(F)F)n2)n1`, the inhibition was -4.86% (inactive).

Turning to `CCC(C)(C)NC(=O)C(c1cccn1C)N(Cc1ccc(C)cc1)C(=O)Cn1nnc2ccccc21` (stereo unspecified), the inhibition is 50.2% (active).

With `C=C(C)Cn1c(N2CCN(CC)CC2)nc2c1c(=O)[nH]c(=O)n2C`, the inhibition was 10.6% (inactive).

Regarding `CCc1c(C)[nH]c(=S)c(C#N)c1C`, the inhibition is 84.3% (active).

Regarding `COc1nc(OC)nc(N(C)CCO)n1`, the inhibition was -8.92% (inactive).

As for `CN(C)c1cc(N)c2ccccc2n1` (tested in a mixture with another compound), the inhibition is -10% (inactive).

Regarding `CS(=O)(=O)N(CC(=O)N1CCN(c2cccc(Cl)c2)CC1)c1ccccc1`, the inhibition is -9.31% (inactive).

With `Cc1cccc(NC(=O)CSc2nnc(CCCCCNC(=O)OC(C)(C)C)o2)c1C`, the inhibition was -13.1% (inactive).

In the case of `c1ccc(CCn2nnnc2CN2CCN(C3CCCC3)CC2)cc1`, the inhibition is -0.5% (inactive).

As for `Cc1ccc2nc(NC3=NCN(CCc4ccccc4)CN3)nc(C)c2c1`, the inhibition is 11.4% (inactive).

Take `COc1ccc(NC(=O)c2ccc(OC)cc2)cc1`: the inhibition is 2.87% (inactive).

As to `CCC(Sc1nncn1C)C(=O)Nc1nnc(-c2ccc(Cl)cc2)s1` (stereo unspecified), the inhibition was -2.44% (inactive).

Turning to `CC12CCC(C(=O)N(CCC#N)CCC#N)(CC1=O)C2(C)C` (stereo unspecified), the inhibition is -5.03% (inactive).

In the case of `Clc1ccccc1CSc1nnc(-c2ccco2)c(-c2ccco2)n1`, the inhibition was 55.3% (active).

For the compound `CC(=O)Nc1ccc(S(=O)(=O)N2CCN(CCCOc3cc(C)ccc3C)CC2)cc1`, the inhibition is -8.05% (inactive).

Regarding `COc1ccc(N2CCN(C(=O)CSc3nc4cc(OC)c(OC)cc4cc3C#N)CC2)cc1`, the inhibition was 36.4% (inactive).

Take `COc1cc(C(=O)Nc2nccs2)cc(OC)c1OC`: the inhibition was -12.7% (inactive).

For `COc1cccc(-n2c(SCC(=O)NC3CCCCC3)nc3n[nH]c(C)c3c2=N)c1`, the inhibition was -20% (inactive).

For the compound `Cc1ccc(-c2nn(-c3ccccc3)cc2CN(Cc2ccccc2)C(=O)CCC(=O)O)o1`, the inhibition is 81.7% (active).

On to `COC(=O)Cc1nc2ccccc2[nH]1`, for which the inhibition was -25.6% (inactive).

Regarding `N#Cc1cccc(CSc2nnc(CCCO)n2-c2ccccc2)c1`, the inhibition was -5.32% (inactive).

As for `CCOC(=O)c1c(C)c(C(=O)NCCc2ccc(S(N)(=O)=O)cc2)c(C)n1CC`, the inhibition was -6.32% (inactive).

Take `COc1ccc(-c2n[nH]c(C)c2-c2ccc(OC)c(OC)c2)c(O)c1`: the inhibition was 3.91% (inactive).

Turning to `Cn1c(=O)[nH]c(=O)c2c1nc(Br)n2CCCCSc1nc2ccccc2o1`, the inhibition was 19.8% (inactive).

On to `CC(C)C1N=C2c3ccccc3N=C(SCC(=O)c3ccc(O)c(O)c3)N2C1=O` (stereo unspecified), for which the inhibition is 96.1% (active).

Take `CC12C(=O)N(n3cnnc3)C(=O)C1C1C=CC2C1` (stereo unspecified): the inhibition was 1.01% (inactive).

Regarding `CC(=O)Nc1cccc2c1[n+]([O-])c(C)c(C)[n+]2[O-]`, the inhibition is -5.6% (inactive).

Take `COC(=O)c1cn(-c2ccccc2)nc1-c1cccnc1`: the inhibition is -35.4% (inactive).

`COCCCNC(=O)Cn1cc(C(=O)C2CC2)c2ccccc21`: the inhibition is -5.05% (inactive).

Regarding `c1ccc(-c2nnc3n2NC(c2ccc4c(c2)OCO4)S3)cc1` (stereo unspecified), the inhibition is 67.9% (active).

In the case of `Clc1ccc(Cc2nnc(-c3cccs3)o2)cc1`, the inhibition is -42.9% (inactive).

For `CCOc1cccc(-n2nnnc2-c2ccc(OC)cc2)c1`, the inhibition was -27.8% (inactive).

On to `CC(C)CNC(=O)C1CCCN(S(=O)(=O)c2ccc(-n3cnnn3)cc2)C1` (stereo unspecified), for which the inhibition was 55.3% (active).

As usually defined, the inhibition is the change of the read-out against control, counted positive when it falls.
